{"source": "PubChem BioAssay AID687016", "about": "(The Scripps Research Institute Molecular Screening Center, 2013)", "note": "Screen size: about 370,000 compounds; about 2,800 (0.76%) were called active. This is one part of a sample in which actives are shown more often than they occur. No stated cut-off is given here; in the data, active means inhibition above about 21%; inactive means the rest."}
{"target": "E3 ubiquitin-protein ligase UHRF1 (Homo sapiens) (UniProt Q96T88)", "sequence (Q96T88 whole entry, looked up, the tested form may be a part)": "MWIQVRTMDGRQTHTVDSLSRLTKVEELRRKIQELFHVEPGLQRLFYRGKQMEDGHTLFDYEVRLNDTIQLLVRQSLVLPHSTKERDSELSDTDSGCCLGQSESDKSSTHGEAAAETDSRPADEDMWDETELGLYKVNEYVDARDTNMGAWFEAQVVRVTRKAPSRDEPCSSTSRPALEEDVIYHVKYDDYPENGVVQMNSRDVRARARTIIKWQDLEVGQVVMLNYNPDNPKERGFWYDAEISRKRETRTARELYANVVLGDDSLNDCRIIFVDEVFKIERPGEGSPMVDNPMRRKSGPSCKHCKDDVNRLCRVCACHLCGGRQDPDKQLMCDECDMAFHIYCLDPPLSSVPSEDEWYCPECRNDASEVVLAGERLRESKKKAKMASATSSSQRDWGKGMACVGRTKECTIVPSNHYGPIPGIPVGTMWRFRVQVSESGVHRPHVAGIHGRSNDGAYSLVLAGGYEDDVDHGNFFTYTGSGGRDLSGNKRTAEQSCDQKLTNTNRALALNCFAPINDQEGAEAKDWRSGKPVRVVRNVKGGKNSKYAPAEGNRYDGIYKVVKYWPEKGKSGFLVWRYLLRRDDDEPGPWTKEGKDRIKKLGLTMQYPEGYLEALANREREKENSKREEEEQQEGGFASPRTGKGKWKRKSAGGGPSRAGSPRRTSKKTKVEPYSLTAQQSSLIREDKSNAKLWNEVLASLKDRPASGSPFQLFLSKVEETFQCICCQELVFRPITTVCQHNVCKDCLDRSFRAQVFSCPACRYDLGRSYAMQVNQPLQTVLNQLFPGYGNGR", "assay": "UHRF1 methylated DNA binding inhibitors, primary screen, counter-screen for MBD2 inhibitor project, biochemical, TR-FRET, human UHRF1, single concentration (AID 687016);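 further: UHRF1 SRA domain binding a hemimethylated CpG hairpin DNA probe; 0% = median of test compound wells and 100% = reference inhibitor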", "details": "UHRF1 binding to methylated oligo, at 4.4 µM, active compounds read high"}
{"compound": "Cc1ccccc1NC(=O)Cn1nnc(-c2ccccc2F)n1", "inhibition": "-2.25% (inactive)"}
{"compound": "CC1CN(CCCOc2ccccc2-c2ccccc2)CC(C)O1", "note": "(stereo not given)", "inhibition": "1.48% (inactive)"}
{"compound": "CCOC(=O)CSc1nc(C)cc2c1C(=O)OC2", "inhibition": "-0.04% (inactive)"}
{"compound": "C#CCN([C@H](C(=O)OC)C(C)CC)S(=O)(=O)c1ccccc1Br", "note": "(stereo not given in full)", "inhibition": "-1.76% (inactive)"}
{"compound": "CCC(c1ccc(NC(=O)OC(C)(C)C)cc1)c1cc(OC)cc(OC)c1", "note": "(stereo not given)", "inhibition": "-0.84% (inactive)"}
{"compound": "O=C(NC1CCC1)c1ccc(C#CC2CC2)cn1", "inhibition": "1.8% (inactive)"}
{"compound": "C[C@@H]1CN([C@H](C)CO)S(=O)(=O)c2ccc(C#CC3CCCCC3)cc2O[C@H]1CN(C)C(=O)Cc1ccncc1", "inhibition": "23.8% (active)"}
{"compound": "O=C(c1ccncc1)N1CC[C@H]2[C@H](CCCN2Cc2ccc(F)cc2)C1", "inhibition": "-0.99% (inactive)"}
{"compound": "Cc1cc([N+](=O)[O-])nn1CCCC(=O)Nc1cccnc1Cl", "inhibition": "1.45% (inactive)"}
{"compound": "O=C(CN1CCC(NC(=O)NCc2ccccc2)CC1)Nc1ccc2c(c1)OCCO2", "inhibition": "1.96% (inactive)"}
{"compound": "O=C(CC(n1cncn1)C(Cl)(Cl)Cl)c1ccc([N+](=O)[O-])cc1", "note": "(stereo not given)", "inhibition": "0.74% (inactive)"}
{"compound": "COc1ccccc1C(=O)NC1CCCCN(C(C)C)C1=O", "note": "(stereo not given)", "inhibition": "2.58% (inactive)"}
{"compound": "COc1ccc(CCNC(=O)CN(c2ccccc2)S(=O)(=O)c2ccccc2)cc1", "inhibition": "1.05% (inactive)"}
{"compound": "CN(CC#CCC(c1ccccc1)c1ccccc1)C(C)(C)C", "inhibition": "-0.47% (inactive)"}
{"compound": "CCOC(=O)[C@]12CCCC3=C1N(CCC3)C(=O)[C@@H](CC(=O)N1CCSCC1)C2", "inhibition": "-0.01% (inactive)"}
{"compound": "CCOC(=O)C1CCN(C(=O)C(C)(C)NC(=O)Nc2ccc(F)c(F)c2)CC1", "inhibition": "2.59% (inactive)"}
{"compound": "C[C@H]1CN([C@@H](C)CO)S(=O)(=O)c2ccc(Br)cc2O[C@H]1CN(C)C(=O)c1cnccn1", "inhibition": "-0.94% (inactive)"}
{"compound": "CCCCNS(=O)(=O)c1ccc(S(=O)(=O)n2cnc3ccccc32)cc1", "inhibition": "20.7% (active)"}
{"compound": "Fc1cccc(Cc2c(-c3ccc(Cl)cc3)nc3ccc(Cl)cn23)c1", "inhibition": "26.5% (active)"}
{"compound": "OC(CN1C2=NCCCN2c2ccccc21)c1ccc(Br)cc1", "note": "(stereo not given)", "inhibition": "68.9% (active)"}
{"compound": "Cc1cc2c(c(=O)n1Cc1ccco1)C(c1ccccc1)C(C#N)=C(N)O2", "note": "(stereo not given)", "inhibition": "32.8% (active)"}
{"compound": "FC(F)(F)c1cccc(Cn2ccc3ccc(-c4ccc5ccn(Cc6ccccc6)c5c4)cc32)c1", "inhibition": "0.27% (inactive)"}
{"compound": "CC(Cc1cccs1)NC(=O)c1cccc(Cl)c1", "note": "(stereo not given)", "inhibition": "-1.41% (inactive)"}
{"compound": "COc1ccc(CCNc2nc(C)cc(C)n2)cc1OC", "inhibition": "-1.42% (inactive)"}
{"compound": "C#CCNC(=O)C[C@H]1C[C@@]2(C(=O)OC)C(=C[C@H](C(C)C)O[C@@H]2C2CC2)N(Cc2ccco2)C1=O", "inhibition": "1.95% (inactive)"}
{"compound": "CCN(CC)C(=O)CC[C@H]1CC[C@]2(CCCN(Cc3ccc(Cl)cc3)C2)O1", "inhibition": "-2.85% (inactive)"}
{"compound": "CCCCn1c(N)c(N(CC(C)C)C(=O)c2ccc(Br)o2)c(=O)[nH]c1=O", "inhibition": "0.08% (inactive)"}
{"compound": "CCCC1(C(=O)OC)NC(c2ccco2)C2C(=O)N(C)C(=O)C21", "note": "(stereo not given)", "inhibition": "26.9% (active)"}
{"compound": "COC(=O)c1nc(NC(=O)c2ccc(C(C)(C)C)cc2)n[nH]1", "inhibition": "87.5% (active)"}
{"compound": "COc1cc(/C=C/C(=O)n2cnc3ccccc32)cc(OC)c1OC", "inhibition": "1.6% (inactive)"}
{"compound": "CCc1nc2ccccc2n(CCOCCOCCn2c(=O)c(CC)nc3ccccc32)c1=O", "inhibition": "0.72% (inactive)"}
{"compound": "Cc1cccc(Cn2c(N3CCN(c4ccccc4)CC3)nc3c2c(=O)n(C)c(=O)n3C)c1", "inhibition": "23.8% (active)"}
{"compound": "O=C(Nc1nc(-c2ccco2)c(-c2ccco2)s1)c1ccco1", "inhibition": "51.4% (active)"}
{"compound": "COc1nc(Oc2ccc(=O)n(C)n2)nc(N(C)C)n1", "inhibition": "-0.4% (inactive)"}
{"compound": "C=CCOc1ccc(/C=C/C(=O)OC(C)C(=O)Nc2ccc(NC(C)=O)cc2)cc1", "note": "(stereo not given)", "inhibition": "0.2% (inactive)"}
{"compound": "CCOC(=O)c1ccn(-c2nc(-c3ccco3)cc(C(F)(F)F)n2)n1", "inhibition": "1.45% (inactive)"}
{"compound": "O=C(Nc1ccc(Br)cc1)OCCN1C(=O)CCC12CCC(c1ccccc1)CC2", "note": "(stereo not given)", "inhibition": "-4.19% (inactive)"}
{"compound": "COC(=O)[C@]12C[C@H](CC(=O)NCc3ccccc3)C(=O)N(CCc3ccc(OC)c(OC)c3)C1=C[C@H](C(C)(C)C)O[C@@H]2C", "inhibition": "-1.24% (inactive)"}
{"compound": "COC(=O)C1CN(CCc2ccccc2)CCS(=O)(=O)N1Cc1cccc(Cl)c1", "note": "(stereo not given)", "inhibition": "1.44% (inactive)"}
{"compound": "Cc1nc2ccc(C(=O)N3CCN(C(=O)C(C)(C)C)CC3)cc2n1C1CCCC1", "inhibition": "0.45% (inactive)"}
{"compound": "Cc1ccc(CSc2nnc(SCC(=O)NN=Cc3cc(Br)ccc3F)s2)cc1", "inhibition": "-0.65% (inactive)"}
{"compound": "Cc1noc(C)c1S(=O)(=O)N1CCCC(C(=O)Nc2nccs2)C1", "note": "(stereo not given)", "inhibition": "-1.61% (inactive)"}
{"compound": "O=C(CN1CCCCCC1)Nc1c(Cl)cc(Cl)cc1Cl", "inhibition": "-0.79% (inactive)"}
{"compound": "O=C(O)c1ccc(NN=CC2=C(N3CCOCC3)/C(=C/c3ccccc3)CC2)cc1", "inhibition": "22.5% (active)"}
{"compound": "Cc1c(NC(=S)Nc2ccccc2)c(=O)n(-c2ccccc2)n1C", "inhibition": "-4.22% (inactive)"}
{"compound": "C=CCc1cccc2cc(C(=O)N3CCN(C(=O)OCC)CC3)c(=O)oc12", "inhibition": "-2.84% (inactive)"}
{"compound": "CCC(O)C1CCN(Cc2cn(-c3ccc(OC)cc3)nc2-c2cccc(F)c2)CC1", "note": "(stereo not given)", "inhibition": "0.5% (inactive)"}
{"compound": "OCC(CO)(CO)NCc1ccc(-c2ccccc2)cc1", "inhibition": "24.9% (active)"}
{"compound": "COc1ccc(C(=O)OCCN2CCN(C3CN(Cc4cn(Cc5ccccc5F)nn4)S(=O)(=O)C3)CC2)cc1OC", "note": "(stereo not given)", "inhibition": "16.4% (inactive)"}
{"compound": "Cc1ccc(NC(=O)OCc2cncs2)cc1", "inhibition": "49.5% (active)"}
{"compound": "C[C@@H]1Cn2cnc(C(=O)Nc3ccc(CNC(=O)OC(C)(C)C)cc3)c2C(=O)N1", "inhibition": "2.17% (inactive)"}
{"compound": "COC(=O)C1CN(CC(C)C)CCS(=O)(=O)N1Cc1ccc(F)cc1", "note": "(stereo not given)", "inhibition": "0.32% (inactive)"}
{"compound": "COc1ccc(C(=O)NCCSc2ccccc2C)cc1", "inhibition": "0.98% (inactive)"}
{"compound": "CCN(CC)CCCNC(=O)Cn1cnc2sc(C)c(S(=O)(=O)N3CCN(c4ncccn4)CC3)c2c1=O", "inhibition": "31.2% (active)"}
{"compound": "Cc1ccc(NC(=O)Nc2cc(C)nn2-c2ccccc2)cc1", "inhibition": "-0.03% (inactive)"}
{"compound": "CC(C)CNc1cccc2c1S(=O)(=O)N(Cc1cn(Cc3ccc(Cl)cc3)nn1)Cc1ccccc1O2", "inhibition": "2.31% (inactive)"}
{"compound": "C=CCN(Cc1ccc2c(c1)OCO2)C(C#CC1CC1)C(C)(C)C", "note": "(stereo not given)", "inhibition": "1.41% (inactive)"}
{"compound": "CC(=O)O[C@@]1(C(C)=O)CCC2[C@H]3C=C(C)C4=CC(=O)CC[C@@]4(C)C3CC[C@]21C", "note": "(stereo not given in full)", "inhibition": "2.53% (inactive)"}
{"compound": "Cc1ccccc1NC(=O)CN1C(=O)N/C(=C\\c2cccn2-c2cccc(C(=O)O)c2)C1=O", "inhibition": "74.8% (active)"}
{"compound": "CCOc1ccc(N(CC(=O)Nc2c(C)n(C)n(-c3ccccc3)c2=O)S(=O)(=O)c2ccc(Cl)s2)cc1", "inhibition": "-0.95% (inactive)"}
{"compound": "N[C@@H](Cc1ccccc1)C(=O)N1CCC[C@@H]1C(=O)N1CCC2CCN(S(=O)(=O)c3ccccc3)CC21", "note": "(stereo not given in full)", "inhibition": "1.24% (inactive)"}
{"compound": "O=C(CN1C(=O)NC2(CCCC2)C1=O)OCCOc1ccc(F)cc1", "inhibition": "0.11% (inactive)"}
{"compound": "CCOC(=O)c1sc2nc(C)nc(SCC(N)=O)c2c1C", "inhibition": "-1.2% (inactive)"}
{"compound": "CCOC(=O)c1csc(NC(=O)C2CCCN(S(=O)(=O)c3ccc(Cl)s3)C2)n1", "note": "(stereo not given)", "inhibition": "0.11% (inactive)"}
{"compound": "O=S(=O)(c1ccccc1)N1CCC(c2nc3ccccc3o2)CC1", "inhibition": "-2.1% (inactive)"}
{"compound": "O=C(Nc1ccc(F)cc1)c1cccnc1N1CCOCC1", "inhibition": "-3.63% (inactive)"}
{"compound": "CN1C[C@]2(C=C3CCCCC3n3c(=O)n(-c4ccccc4)c(=O)n32)N=C1NC(=O)c1ccccc1", "note": "(stereo not given in full)", "inhibition": "-2.02% (inactive)"}
{"compound": "N#Cc1ccc(-c2ccc(Cl)cc2)nc1Oc1ccc(F)cc1", "inhibition": "-1.28% (inactive)"}
{"compound": "COc1c(C)cc(C(=O)C2CCCN(S(=O)(=O)c3c(C)noc3C)C2)cc1C", "note": "(stereo not given)", "inhibition": "20.7% (active)"}
{"compound": "O=C(CCl)NC1CCCCN(Cc2cccc(C(F)(F)F)c2)C1=O", "note": "(stereo not given)", "inhibition": "0.33% (inactive)"}
{"compound": "CCCCOCCCNC(=O)C[C@H]1C[C@@]2(C(=O)OC)C(=C[C@H](COCc3ccccc3)O[C@@H]2C)N(Cc2cccc3ccccc23)C1=O", "inhibition": "-3.11% (inactive)"}
{"compound": "COc1ccc(C2CC=C(C(=O)O)C(c3ccccc3F)N2S(=O)(=O)c2ccc(C)cc2)cc1OC", "note": "(stereo not given)", "inhibition": "-0.43% (inactive)"}
{"compound": "O=C(Nc1nc2ccc(Cl)cc2s1)c1cc(-c2ccc(Cl)cc2)nc2ccccc12", "inhibition": "1.94% (inactive)"}
{"compound": "Cc1ccc(S(=O)(=O)n2cnc3ccccc32)c(C)c1", "inhibition": "8.08% (inactive)"}
{"compound": "CCCC(=O)OCC(=O)Nc1cc(Cl)ccc1[N+](=O)[O-]", "inhibition": "-3.24% (inactive)"}
{"compound": "N#Cc1ccccc1OC[C@@H](O)CN1CCC(C(O)(c2ccccc2)c2ccccc2)CC1", "inhibition": "-2.62% (inactive)"}
{"compound": "C=C(C)C#CC(Cc1ccccc1)N(CC1CC1)/C(N)=N/C(=O)OCc1ccccc1", "note": "(stereo not given)", "inhibition": "-3.18% (inactive)"}
{"compound": "COc1ccccc1C1=CC(=O)C[C@H](c2ccc(F)cc2)C1", "inhibition": "1.8% (inactive)"}
{"compound": "O=C(CSc1nnc(COc2ccccc2)n1Cc1ccco1)c1ccc2ccccc2c1", "inhibition": "-1.9% (inactive)"}
{"compound": "Cc1cc(C)n2ncc(C(=O)Nc3ccc4c(c3)OCCO4)c2n1", "inhibition": "-6.73% (inactive)"}
{"compound": "COc1cccc(/C=C2\\CC3(OC(C)=O)CCCN2C3)c1", "note": "(stereo not given)", "inhibition": "-1.67% (inactive)"}
{"compound": "O=C(NC1CCC1)c1ccc(C#Cc2cccc(F)c2)c[n+]1[O-]", "inhibition": "-2.83% (inactive)"}
{"compound": "O=C(NC1CCCC1)C1CSCCS(=O)(=O)N1Cc1ccccc1", "note": "(stereo not given)", "inhibition": "-0.6% (inactive)"}
{"compound": "COc1cccc(CNC(=O)C2CCCN(c3nc4ccccc4o3)C2)c1OC", "note": "(stereo not given)", "inhibition": "3.57% (inactive)"}
{"compound": "COc1ccccc1CCNC(=O)C1CCN(c2nc(C)cc(C)n2)CC1", "inhibition": "2.65% (inactive)"}
